# In all, about 48,000 compounds went through this assay and about 450 (0.94%) were called active. Inconclusive results (about 19%) are left out. This is one part of a sample in which actives are shown more often than they occur. Unmarked numbers belong to inactive results. Calls come from the whole dose curve; as a rule, active = well fitted inhibition curve with a large enough effect; inconclusive = small, poorly fitted or top-dose-only effect; inactive = no such curve, though single readings can be large or run the other way.
# Assay: Primary qHTS for Identification of Small Molecule Inhibitors of Huntingtin Promoter Activity; note: nearly all actives have a fitted effect of over 50% in size
# Details: HEK293 HTT promoter firefly luciferase reporter (activity 0% = vehicle and -100% = no light), 24 h; series mostly up to 57.5 µM; activity change, negative = inhibition: at the top concentration
# Source text: Assay Provider: Russell L. Margolis M.D.
# Department Neurology, Johns Hopkins University School of Medicine, Baltimore, MD
# Huntington's Disease (HD) is a neurodegenerative disorder caused by a CAG repeat expansion in exon 1 of huntingtin (HTT). While there are currently no disease-modifying treatments for HD, recent efforts have focused on development of nucleotide-based therapeutics to lower HTT expression. As an alternative to siRNA or oligonucleotide methods, we hypothesized that suppression of HTT expression might be accomplished by small molecules that either (1) directly decrease HTT expression by suppressing HTT promoter activity or (2) indirectly decrease HTT expression by increasing the promoter activity of HTT-AS, the gene antisense to HTT that appears to inhibit expression of HTT.
# We developed and employed a high throughput screen for modifiers of HTT and HTT-AS promoter activity using luminescent reporter HEK293 cells; of the 52,041 compounds tested, we identified 898 replicable hits. We used a rigorous stepwise approach to assess compound toxicity and the capacity of the compounds to specifically lower huntingtin protein in 5 different cell lines, including HEK293 cells, HD lymphoblastoid cells, mouse primary neurons, HD iPSCs differentiated into cortical-like neurons, and HD hESCs. We found no compounds which were able to lower huntingtin without lowering cell viability in all assays, though the potential efficacy of a few compounds at non-toxic doses could not be excluded.
# SEQUENCE No. (1, 2, 3, etc.); […] (e.g., Cells, Incubation, Reagent, etc.); VALUE and DESCRIPTION.
# 1; Reagent; 4 uL; 2,500 Hek293 luciferase reporter cells per wells
# 3; Compound; 23 nL; Control inhibitor / compound library
# 5; Reagent; 2.5 uL; Firefly Luc reagent; Dual-Glo Luciferase Reporter Assay System (Promega)
# 6; Time; 10 min; room temperature incubation
# 7; Detection; Luminescence; FLuc
# NOTES (numbers refer to sequence above)
# 1; High-throughput screening, measuring luminescence from a Hek293 luciferase reporter, was performed in 1,536 well white-walled tissue-culture treated plates. 2,500 cells were plated in 4 µL of Opti-MEM per well using a Multidrop Combi Reagent Dispenser (ThermoFisher).
# 2; Assay plates were cultured for 24 hours.
# 3; Control inhibitor (PTC124; final concentration of 50 uM) and compound library (at final concentrations of 460 nM - 57.5 uM) were added to the assay plate using the Kalypsis Pintool Robotic System equipped with 1536 pinheads.
# 4; Cells were then incubated for 24 hours at 37 degrees C prior to luminescence measurements.
# 5; In all cases, luminescence was measured using the Dual-Glo Luciferase Reporter Assay System (Promega) following the manufacturer's instructions.
# 6; Room temperature incubation.
# 7; Luminescence signal was obtained using the PerkinElmer ViewLux plate reader. Results were normalized to vehicle control (0% activity) and zero RLU (-100% activity).
# Potency is the fitted concentration of half-maximal effect.
SMILES,"activity change, negative = inhibition",Potency
Cc1ccc(NC(=O)C2CCN(S(=O)(=O)c3cc(-c4noc(C)n4)ccc3C)CC2)c(C)c1,,11.2 µM (active)
COc1ccc(S(=O)(=O)NCc2cccn2Cc2cccc(C)c2)cc1,0%,
CCOC(=O)c1cc2c(=O)n3ccccc3nc2n(CC2CCCO2)c1=NC(=O)c1ccc(C(C)(C)C)cc1 (configuration not stated),-8.51%,
COc1ccc(NC(=O)CCCN2C(=O)CCn3nc(-c4cn(C)c5ccccc45)cc32)cc1OC,0%,
Cc1cccc(C)c1NC(=O)c1ccc(N)cc1,2.97%,
CC(=O)N1CCCc2cc(S(=O)(=O)N3CCCC(C(=O)N4CCN(c5cccc(Cl)c5)CC4)C3)ccc21 (configuration not stated),,7.08 µM (active)
Cc1ccccc1CS(=O)(=O)CC1Nc2ccc(C(=O)NCc3ccc(Cl)cc3)cc2NC1=O (configuration not stated),-18.8%,
Cc1cc2c(cc1S(=O)(=O)CCC(=O)NCc1ccccc1)OCC(=O)N2,-5.35%,
O=C(Cn1cnc2c(oc3ccccc32)c1=O)Nc1ccc(OC(F)(F)F)cc1,0.986%,
COc1ccc(S(=O)(=O)N2CCCCC2)cc1C(=O)NC1CCS(=O)(=O)C1 (configuration not stated),-15.4%,
O=C(NCc1ccccc1)c1ccc2c(c1)nc1n2CCCCC1,18.7%,
CCc1ccccc1NC(=O)c1ccc2c(c1)CCN2S(C)(=O)=O,-3.42%,
N#Cc1ccc(-c2cccs2)nc1SCc1ccc(Br)cc1,12.7%,
Cc1cc(OCC(=O)NCC2(N(C)C)CCCCC2)cc(C)c1Cl,-5.14%,
Cc1ccc2nc(NC(=O)c3nc(SCc4ccccc4F)ncc3Cl)sc2c1,-12.5%,
CC1CCN(c2nc3ccc(C(=O)N4CCN(c5ccccc5)CC4)cc3s2)CC1,,1.12 µM (active)
O=C(COc1ccccc1)NCc1ccc2c(c1)CCN2C(=O)c1ccc(F)cc1,-29.6%,
COc1ccc(CCNS(=O)(=O)c2cc(-c3cc(C)no3)ccc2C)cc1OC,-17.2%,
CCOC(=O)c1c(C)[nH]c(CCC(=O)NCCCN2CCN(c3cccc(Cl)c3)CC2)c1C,-29.4%,
Cc1ccc2c(c1)N(C(=O)Nc1ccc(Br)cc1F)CCO2,-0.729%,
Cn1c(SCC(=O)N2CCCc3ccccc32)ncc(C(=O)Nc2ccc(F)cc2)c1=O,-4.61%,
Fc1ccc(C(Nc2ccc(Cl)c(C(F)(F)F)c2)c2nnc(-c3ccccc3)o2)cc1 (configuration not stated),-35.9%,
Cc1cc(C)cc(Nc2ncnc3onc(-c4ccc(F)cc4)c23)c1,-17.4%,
COc1cc(-c2noc(-c3ccc(N4CCCC4)c([N+](=O)[O-])c3)n2)cc(OC)c1OC,-12.2%,
CCc1ccc2oc(-c3ccc(C)c(NC(=O)/C=C/c4ccco4)c3)nc2c1,19.2%,

SMILES,"activity change, negative = inhibition",Potency
O=C(CCCn1c(=O)c2cccn2c2cccnc21)NCc1ccc(F)cc1,8.1%,
COc1ccc(CCNC(=O)c2ccc3c(c2)sc2nc(-c4ccc(C)cc4)cn23)cc1OC,0.069%,
CC(C)c1ccc(NC(=O)c2cc(S(=O)(=O)N3CCc4ccccc4C3)ccc2F)cc1,-20%,
COc1ccc(-c2noc(-c3ccc(N4CCN(c5ccccc5)CC4)c([N+](=O)[O-])c3)n2)cc1OC,-7.68%,
COc1ccccc1N1CCN(C(CNC(=O)C(=O)NCc2ccc(C)cc2)c2cccnc2)CC1 (configuration not stated),,11.2 µM (active)
O=S(=O)(c1ccc(Br)cc1)c1nnn2c1nc(N1CCOCC1)c1sccc12,7.1%,
CCN(CCCNC(=O)Cn1ncc2c([nH]c3ccccc32)c1=O)c1cccc(C)c1,1.31%,
Cc1ccc(SCC(=O)Nc2ccc3oc(-c4ccccc4F)nc3c2)cc1,0%,
O=C(NCc1cccnc1)C(=O)NCC(c1cccnc1)N1CCN(c2ccccc2)CC1 (configuration not stated),-32.1%,
COC(=O)c1ccccc1NC(=O)c1ccc2c(=O)n3c(nc2c1)CCCCC3,10.1%,
CCOc1ccc(C2CC(=O)c3c([nH]c(C(=O)OCc4ccccc4)c3C)C2)cc1 (configuration not stated),-27.8%,
Cc1cc(O)c(C(c2ccccc2)N2CCN(c3ccccc3F)CC2)c(=O)n1Cc1ccco1 (configuration not stated),-5.4%,
CC(=O)c1sc(N2C(=O)c3oc4ccccc4c(=O)c3C2c2ccc(C)cc2)nc1C (configuration not stated),-13.5% [at 11.5 µM],
Cc1ccc(-n2cnc3cc(C(=O)NCCC4=CCCCC4)ccc32)cc1Cl,-5.68%,
COc1ccc(NC(=O)c2ccc3nc(CCc4ccccc4)oc3c2)c(OC)c1,36.9%,
CCC(=O)Nc1cccc(-c2nc3cc(C)ccc3o2)c1,16%,
CCCn1c(NCc2ccc(N(CC)CC)cc2)nc2ccccc21,-20.8%,
CCN(CC)CCNC(=O)CN1N=C(c2ccc(OC)cc2)CCC1=O,-8.91%,
CCOc1ccc(OCC)c(Nc2nc3ccccc3n3nnnc23)c1,-15.9%,
COc1ccccc1NC(=O)c1cc(C2CC2)nc2c1c(C)nn2-c1ccc(C)cc1,-10.5%,
CCOc1cc(-c2nnc(SCC(=O)NC3CCCCC3)nc2-c2ccc(OC)c(OCC)c2)ccc1OC,-8.07%,
Cc1ccc(-n2nnnc2CNC(=O)c2ccccc2C)cc1C,1.21%,
CC(C)CC(=O)NCC(c1ccc2c(c1)OCO2)N1CCN(c2ccc(F)cc2)CC1 (configuration not stated),-14.9%,
CCOc1cccc2sc(N3CCN(C(=O)C4CC4)CC3)nc12,-10.1%,
CCOc1ccc(C(NC(=O)c2cc(OC)c(OC)c(OC)c2)c2cc(Cl)c3cccnc3c2O)cc1 (configuration not stated),,3.55 µM (active)

SMILES,"activity change, negative = inhibition",Potency
Cc1nc2nc(SCC(=O)NC3CCC(C)CC3)nn2c(C)c1Cc1ccccc1Cl (configuration not stated),2.74%,
CCNC(=O)CC1C(=O)N(c2ccc(F)cc2)C(=O)N1Cc1ccc(C)cc1 (configuration not stated),-7.1%,
COc1ccc(CCNC(=O)c2ccc(CSCc3ccc(C)cc3)o2)cc1OC,,25.1 µM (active)
COc1ccc(OC)c(NC(=O)CSc2nc3ccccc3nc2N2CCCCC2)c1,-30%,
CCN1CCN(c2ncnc3c2cnn3-c2ccc(C)c(C)c2)CC1,-8.96%,
CCOC(=O)c1ccc(NC(=O)Cn2c(=O)cc(C)c3c(C)nn(-c4cccc(F)c4)c32)cc1,-8.8%,
CCOc1cccc(CC(=O)N2CCc3c([nH]c4ccccc34)C2c2ccc(F)cc2)c1OCC (configuration not stated),-26.1%,
COc1ccc(Cn2ccc3nc(C)c(C(=O)Nc4ccc(C)c(F)c4)cc3c2=O)cc1,-9.53%,
COC(=O)CSc1ccc2nnc(CCNS(=O)(=O)c3ccc(C)cc3)n2n1,-0.0981%,
CCOc1ccc(NC(=O)C(=O)NCCc2csc3nc(-c4ccccc4F)nn23)cc1,-5.73%,
COc1ccc(OCCn2cc(C(=O)C3CCCCC3)c3ccccc32)cc1,-27.6%,
CS(=O)(=O)c1ccc(-c2nnc(NC(=O)c3ccc4c(c3)OCCO4)o2)cc1,-5.72%,
O=C(Nc1cc(C(F)(F)F)ccc1Cl)c1nc2ccccc2nc1N1CCCCC1,-3.65%,
Cc1ccc(CSc2nc3cccnc3n2Cc2ccc(C(=O)NC3CC3)cc2)cc1,9.61%,
Cc1ccc(C)n1-c1nnc(N2CCC(C(=O)NCc3ccccc3Cl)CC2)s1,-11.2%,
COc1ccc(-c2noc(CSc3nc4ccc(C)cc4[nH]3)n2)cc1,,28.2 µM (active)
Cc1ccc(Cl)cc1-n1ncc2c(N3CCC(C(N)=O)CC3)ncnc21,-30.7%,
COc1ccc2c(c1)c(=O)c(S(=O)(=O)c1ccc(F)cc1)cn2CC(=O)Nc1ccc(C)cc1C,-9.64%,
Cc1ccc(Nc2ccc3cc(S(=O)(=O)N4CCCCC4)ccc3n2)cc1F,-16.1%,
Cc1ccc(-n2ncc3c(N4CCC(C(N)=O)CC4)ncnc32)cc1,,0.316 µM (active)
CCOc1ccc2oc(=O)cc(CN3CCN(C(=O)c4ccc(F)cc4)CC3)c2c1,-21.1%,
CCOc1ccccc1NC(=O)CN1CCN(S(=O)(=O)c2ccc(Br)cc2)CC1,-13.4%,
Cc1ccc(-c2nn(CCC(=O)Nc3ccc(Cl)c(Cl)c3)c(=O)c3ccccc23)cc1,-9.37%,
COc1ccc(Cl)cc1N(C)C(=O)c1cc2c(=O)oc3ccc(C)cc3c2s1,-0.88%,
CCCCNc1ccc(-c2nc(-c3ccncc3)no2)cc1[N+](=O)[O-],0.996%,

SMILES,"activity change, negative = inhibition",Potency
Cc1ccc(C)n1-c1nnc(N2CCC(C(=O)NCc3ccc(F)cc3)CC2)s1,-27.7%,
O=C(c1ccc(Cl)cc1)n1nc(-c2cccnc2)nc1NCc1ccc(F)cc1,-12.9%,
Cc1c(CCNC(=O)c2ccc(C(F)(F)F)cc2)sc2nc(-c3ccc(F)cc3)nn12,4.17%,
Cc1cc(-c2ccc(C)c(S(=O)(=O)N3c4ccccc4CC3C)c2)on1 (configuration not stated),,14.1 µM (active)
CC(=O)Nc1ccc(S(=O)(=O)N2CCN(c3ccccc3)CC2)cc1,-26.9%,
O=C1NC(=O)C(=Cc2cccc(C(F)(F)F)c2)S1,-7.73%,
CCOc1ccc2nc(N3CCC(C(=O)Nc4cc(C)ccc4C)CC3)sc2c1,45.7%,
CCc1cccc(CC)c1NC(=O)Cn1c(=O)c(-c2cc(C)ccc2NC(C)=O)nc2ccccc21,-3.39%,
O=S(=O)(c1ccccc1)c1nc(-c2ccc(Cl)cc2Cl)oc1N1CCCCC1,-9.26%,
CCOC(=O)N1CCc2c(sc(NCc3cccc(F)c3)c2C(=O)Nc2ccccc2OCC)C1,-12.3%,
Cc1ccc(NC(=O)C(=O)NCC(c2cccnc2)N2CCOCC2)cc1 (configuration not stated),-5.3%,
CCC(Sc1nnc(-c2ccc(OC)cc2)c(-c2ccc(OC)cc2)n1)C(=O)NC1CCCCC1 (configuration not stated),5.07%,
Cc1ccc(CCNC(=O)c2ccc(CNS(=O)(=O)c3ccc(C)cc3)cc2)cc1,-5.53%,
Cc1c(Cl)cccc1NC(=O)c1noc2c1CCCC2,57.4%,
COc1ccc(Nc2ncc(C(=O)Nc3cc(C)ccc3OC)c3ccccc23)cc1,-18.3%,
CCN(C(=O)Cn1c(=O)nc(-c2ccccc2)c2cc(Cl)ccc21)c1cccc(C)c1,-4.22%,
CCC1CN(S(=O)(=O)c2cc(-c3cc(C)no3)ccc2C)c2cc(C)ccc2O1 (configuration not stated),-13.3%,
Cc1ccc(S(=O)(=O)n2nc(C)c(S(=O)(=O)N3CCCCCC3)c2C)cc1,-15.8%,
O=c1n(Cc2cccc(C(F)(F)F)c2)c2ccccc2c2nc(-c3ccccc3)nn12,-9.87%,
Cc1ccc(CCNC(=O)c2ccc(CS(=O)(=O)Cc3cccc(C)c3)o2)cc1,-25.6%,
COc1cccc(Nc2nc3ccccc3c3nncn23)c1,-14.9%,
CSc1ncc(C(=O)NCc2ccccc2Cl)c(C(F)(F)F)n1,-7.35%,
